In the supplement of paper PMC6555819:

Legend:
Experiment in all cases: PBM binding z-score (relative to random genomic background probes); higher = stronger binding; sequences stand for … in GC…GCGATTGACAGCGTAGAATGAAGG
[1] = system: RARg:RXRa (NR concentration 270 nM, RXRa partner concentration 90 nM)
Procedure, shortened: (§1)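 Scanned fluorescence from custom Agilent 4×180K protein-binding microarrays was regression-normalized. Binding z-scores use random background probes as reference. Ligand-free nuclear receptor dimers were incubated on the arrays for 1 h and detected with antibodies against each partner (one per run).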

[2] = system: RARg homodimer (NR concentration 270 nM)
Procedure, shortened: as §1

[3] = system: RXRa DBDmut IVT, anti-RXR (DBD mutation: RXRa K156A/R161A, NR concentration 90 nM)
Procedure, shortened: as §1

[4] = system: THRa homodimer (NR concentration 90 nM)
Procedure, shortened: as §1

[5] = system: VDR homodimer (NR concentration 270 nM)
Procedure, shortened: as §1

[6] = system: THRa:RXRa (NR concentration 90 nM, RXRa partner concentration 90 nM)
Procedure, shortened: as §1

[7] = system: RXRa homodimer (NR concentration 180 nM)
Procedure, shortened: as §1

Sequence	PBM binding z-score [1]	PBM binding z-score [2]	PBM binding z-score [3]	PBM binding z-score [4]	PBM binding z-score [5]	PBM binding z-score [6]	PBM binding z-score [7]
ACTTACGGGTCAACGAGGTCATAGCACGCGTATA	7.14	6.95	3.65	3.64	7.5	–	–
GGAACGAGGTCAAAGTTGATAGCATCTGTCGACG	6.64	6.56	4.67	2.61	4.79	4.12	–
TAGCCTAGTTCATGCGGGCCAGTATAGTGTCGGC	–	0.586	1.71	-0.684	1.56	–	0.0808
CAAACAAGGTCACGAAAGGTCAAAGTCGAATGAC	–	9.5	4.12	3.65	5.74	5.17	–
CAAACAAGGTCACAGAGGTCAAAGTCCGTGCGTA	–	9.05	4.67	4.36	9.97	5.03	–
CCTACTGGGTCAAAGGTCATTGATTCCAATGCTC	–	5.88	2.87	1.69	3.95	4.52	–
TGTCAAAGGTCAAAGGTAACGTAAGTATCCACAC	–	8.8	3.15	0.695	2.81	4.47	–
GCTGCGAGGTCAACTGATGGTCAGCTAAAGCTCG	–	7.44	4.3	2.9	3.42	4.33	7.17
CGTCAAAGGTCAAGGTCAGTGAAAGAGACTCGAA	–	9.35	3.45	2.28	3.23	4.33	–
CGTCAAAGGTCAATGCTAGGTCAGTGAAAGCATT	–	8.73	3.76	1.42	2.5	4.77	–
CGAACGAGGTCACCAGGACAGTGAAGAGGTTGGA	7.15	7.24	4.32	3.86	3.87	4.66	–
TCTAGTCGGTCAAAGGTCACACACTCGAAATGCG	–	7.3	1.78	2.24	2.75	4.13	–
CAAAATAGGTCAAAGGTCAAAGTCGAGCCAACCA	–	7.97	2.84	1.18	2.93	4.79	–
ATATGTAGGTTAAAGGTCATTCAGGTTGGTTCGC	6.81	5.37	2.47	1.97	5.11	4.31	–
AATACGGGGTCATCGTAGGCCAGAGTACGCACAG	–	7.15	4.86	2.62	6.13	4.99	–
AATACGGGGTCACTAGGCCAGAGTAGGTACGAAT	7.06	6.82	4.12	2.25	4.82	4.25	–
TATACAGGGTCAAAGGCCAAAGTACGAATGTCGA	6.22	5.3	3	0.785	3.3	3.76	–
TCTAGTTGGTCAAAGGTCACGCACTCGAAATGCG	–	7.23	1.92	2.52	3.12	4.31	8.9
CGTCAAAGTTCAACTAAGGTCACGTAAAGCACGC	–	8.89	4.75	5.58	6.52	–	7.65
CAAACCAGGTCAAAGGTCAAAGTCGAGCCAACCA	8.97	7.49	3.71	2.57	3.91	5.07	–
TAGCCTAGGTCATTCAGGGGCAAGTATAGAAAGC	–	4.44	2.38	0.948	2.65	–	3.47
CGTCCAAGGTCATAGGGGGTCAGTGAAGACAGAT	–	7.83	4.45	4.24	4.75	5.24	7.31
ATCGAAAGGTCAACGAGGTGAGTATACACCGTTT	–	8.92	3.23	1.96	3.29	4.42	–
CGTCCAAGGTCACAGAGGTCAGTGAATGCCGAGT	–	8.03	3.92	3.95	6.67	–	7.67
CCTCGGAGGTCAACAGGAGGTCAGAGCTGCCAGA	–	7.73	3.36	1.81	3.37	4.73	7.54
CCAACTAGGTCAAAGGACAGTGAAAGGCGACGTA	–	4.53	1.91	0.765	0.866	2.4	3.05

Sequence	PBM binding z-score [1]	PBM binding z-score [2]	PBM binding z-score [3]	PBM binding z-score [4]	PBM binding z-score [5]	PBM binding z-score [6]	PBM binding z-score [7]
GCTGCTAGTTCAACTGATGGTCAGCTAAAGCTCG	1.93	1.07	1.97	-0.498	0.327	0.297	–
CAAACTAGGTCAAAAGGTCAAAGTCCGCTTCCCG	–	8.65	2.66	1.87	3.77	4.48	–
CGTCAAAGGTCAGCAGGTCAGTGAAAGCGACGTG	–	8.73	2.54	0.878	1.62	3.92	–
ATATGTAGGTCAAGGGTCATTCAGGTTGGTTCGC	7.22	6.02	2.84	2.22	4.28	4.58	–
CCGACGGGGGCAAAGGTTACCATACTCAGTACGA	6.4	4.09	3.13	1.02	2.92	3.88	–
CGTCAAAGGTCAAAGGTCAGTGAAGAGATGACGG	–	9.73	4.01	1.08	3.49	4.94	–
GATACGGGGTCAAGGCCAGAGTACGCGTATTGAT	7.3	6.89	4.16	2.04	4.85	4.23	–
CCGAGAAGGTTACGAGGGGGCATTCAGTGCGAAT	–	3.13	1.65	0.555	3.67	4.4	3.45
CAAAATAGGTCACGAAAGGTCAAAGTCGAATGAC	–	8.76	2.5	1.51	3.8	5.07	8.89
ATCGAAAGGTCATGAGGTGAGTATACAGAAAGGC	–	8.01	3.11	1.95	2.68	4.37	–
TAGCCGAGGTCATTCAGGGGCCAGTATAGAAAGC	–	6	4.38	2.38	5.34	4.56	6.55
CAAAATAGGTCACAGAGGTCAAAGTCCGTGCGTA	–	8.18	3.08	2.2	6.13	4.74	8.46
TGTCAAAGTTCAAAGGTCACGTAAGTATCCACAC	–	9.03	4.57	1.88	5.69	–	–
CAAAATAGGTCACCGGAAGGTCAAAGTCCGCATG	–	8.46	2.03	1.82	3.41	4.65	–
CTCGAAAGGTCATGCTCAGGTGAGTATACCAAAC	–	8.47	3.44	1.61	2.44	4.72	–
CGTCCAAGGTCAAAGGTCAATGAAGAGATGACGG	–	8.5	3.93	2.5	3.6	–	–
CGTCAAAGGTCATAGGAGGTCAGTGAAGACAGAT	–	8.6	3.88	1.85	3.84	–	–
CGTCCAAGGTCAAAGGTCATTGAAGAGATGACGG	–	8.52	4.24	3.04	5.06	–	–
TCTAGTGGGTCAAAGGTCACACACTCGAAATGCG	–	7.49	2.07	1.7	2.84	4.61	–
CAAACGAGGTCAAGAGGTCAAAGTCCGCTTCCCG	–	8.65	4.19	4.11	6.32	–	–
CGTCCGAGGTCAAGGTCAGTGAAAGAGACTCGAA	–	7.79	4.19	3.97	4.69	4.37	–
CAAACGAGGTCACGAAAGGTCAAAGTCGAATGAC	–	9.89	4.62	4.41	6.31	5.28	–
CAAACGAGGTCAAGGTCAAAGTCGGTTTGTGCCA	–	8.18	4.52	4.79	6.15	–	–
ATCGAAAGGTCAAAGGTGAGTATACCCACCCGAA	–	8.44	3.46	0.712	2.97	4.31	–
CGTCAAAGGTCAAGGTAACGTAACAGAAAGCAGC	–	8.73	3.48	1.83	1.62	4.25	–
ACTCGGAGGTCAAAGGTCAGAGCTACGCCAGTGA	–	8.15	3.82	1.5	3.99	–	–

Sequence	PBM binding z-score [1]	PBM binding z-score [2]	PBM binding z-score [3]	PBM binding z-score [4]	PBM binding z-score [5]	PBM binding z-score [6]	PBM binding z-score [7]
CAAACGAGGTCACAGAGGTCAAAGTCCGTGCGTA	–	9.3	4.98	5.02	10.5	–	–
CCTTACGGGTCACGAGGTCATAGCACGACGAGCG	–	6.74	3.05	3.43	4.83	4.58	–
TATACAGGGTCAAAGGTCAGAGTACGAATGTCGA	–	7.28	3.34	1.79	4.33	–	–
CCTGCTAGGTCAAAGGTCAGCTAAAGCAGCTCGC	–	7.57	2.83	1.41	1.75	4.6	–
CAAACGAGGTCAAAGGTCAAAGTCGAGCCAACCA	–	8.66	4.97	3.26	6.2	–	–
ACTTAGGGGTCAACGAGGTTATAGCACGCGTATA	–	7.64	4.82	1.8	6.45	–	–
CCTTAGGGGTCAAGGTTATAGCACGGGTGGTACG	–	7.42	3.5	1.39	4.22	4.36	–
ATCGAAAGGTCAAGGTGAGTATAGAGAAAGGGAA	–	8.56	2.66	1.8	1.84	4.3	–
TGTCAAAGTTCAAAGGTTACGTAAGTATCCACAC	–	6.76	4.3	0.193	4.2	4.44	–
TATACGGGGTCAAAGGCCAGAGTACGAATGTCGA	–	6.78	4.48	1.72	5.21	4.43	–
CCTTAGGGGTCACTCCAGGTTATAGCATCGGAGT	–	7.07	4.21	0.963	4.35	–	–
CCTTAGGGGTCACGAGGTTATAGCACGACGAGCG	–	8.18	4.14	1.8	4.55	4.53	–
TCTCGGAGGTCACGAAAGGTCAGAGCTCGACATC	–	9.26	3.38	2.36	3.58	–	–
AGAACGAGGTCACGCTGAGTTGATAGCAGAGTAG	–	7.61	4.36	3.59	5.15	4.37	–
CAAACAAGGTCACCGGAAGGTCAAAGTCCGCATG	–	8.72	4.24	4.44	5.94	–	–
CGTCAAAGGTCAGAGAGGTCAGTGAATGCCGAGT	–	9.03	3.48	1.6	5.19	4.37	–
CCTTAAGGGTCACGAGGTTATAGCACGACGAGCG	–	7.23	3.17	1.24	2.91	4.24	–
TTACCAAGGTCAAAGGTCGTTGATGCACGCCTTG	–	6.63	3.96	2.76	4.36	4.73	–
CAAACGAGGTCACCGGAAGGTCAAAGTCCGCATG	–	8.7	4.24	4.61	6	–	–
GCTTAGGGGTCAAAGGTTATAGCATGAATAGAAT	–	7.06	4.82	0.683	4.44	4.68	–
CCTTAGGGGTCACTGACAGGTTATAGCATTTGGA	–	7.67	4.43	0.822	3.55	4.27	–
TCTAGTAGGTCAAAGGTCACACACTCGAAATGCG	–	7.76	2.77	2.3	3.32	4.73	–
CGTCAAAGGTCAACTAAGGTAACGTAAAGCACGC	–	9.23	3.52	2.46	2.23	5.48	–
AGTCAAAGGTCATCTAGGTAACGTAAGATATGCT	–	7.77	3.31	1.42	2.52	4.7	–
GCTTACGGGTCAAAGGTCATAGCATGAATAGAAT	–	7.46	3.56	1.04	3.19	–	–
CAAACAAGGTCAAAGGTCAAAGTCGAGCCAACCA	–	8.75	4.5	2.79	5.62	–	–
